Laboratory results published in PubChem BioAssay AID1159580 (chemical genetic matrix, 2015).
Several values for one entry are separate records, joined by “and”; a condition that tells them apart may be missing. Equal values may be shown once. In all, about 5,500 compounds went through this assay and about 2,000 (36%) were called active. About 18% were inconclusive and are not listed. The list shows a part of the results. Values without a mark were called inactive. No stated cut-off is given here; in the data, active means normalized growth mostly below about 0.91 (no sharp cut-off); inconclusive means no clear call, values can overlap the other calls; inactive means mostly above about 0.92.

Experiment: chemical genetic growth profiling, strain panel (AID 1159580);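 further: tested at 20 µM; growth read once vehicle control cultures reached saturation at 30 °C; 1 = growth at the plate median or of vehicle wells; lower values mean less growth of the strain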
Conditions: S. cerevisiae deletion strains, growth OD

Which normalized growth (locus YAL021C, strain ccr4, active compounds read low) does the source give for Oc1cc(O)c2c(c1)O[C@H](c1ccc(O)c(O)c1)[C@H](O)C2 here?
Its normalized growth is 1.02.

And the normalized growth (locus YAL026C, strain drs2, active compounds read low)?
Its normalized growth is 1.01.

And the normalized growth (locus YAL030W, strain snc1, active compounds read low)?
The normalized growth was 1.

What about the normalized growth (locus YBL061C, strain skt5, active compounds read low) of the same molecule?
The normalized growth was 1.02.

What about the normalized growth (locus YBR009C, strain hhf1, active compounds read low) of the same molecule?
Its normalized growth is 1.02.

And the normalized growth (locus YBR021W, strain FUR4, active compounds read low)?
The normalized growth was 1.21 [resistant] (active).

And the normalized growth (locus YBR023C, strain chs3, active compounds read low)?
Its normalized growth is 1.01.

What about the normalized growth (locus YBR171W, strain sec66, active compounds read low) of the same molecule?
Its normalized growth is 1.02.

And the normalized growth (locus YBR229C, strain ROT2, active compounds read low)?
Its normalized growth is 1.

What about the normalized growth (locus YBR231C, strain swc5, active compounds read low) of the same molecule?
The normalized growth was 1.02.

What about the normalized growth (locus YBR279W, strain paf1, active compounds read low) of the same molecule?
Its normalized growth is 1.01.

What about the normalized growth (locus YCL011C, strain gbp2, active compounds read low) of the same molecule?
The normalized growth was 1.01.

What about the normalized growth (locus YCL016C, strain dcc1, active compounds read low) of the same molecule?
The normalized growth was 1.

What about the normalized growth (locus YCL029C, strain bik1, active compounds read low) of the same molecule?
The normalized growth was 0.976.

What about the normalized growth (locus YCL061C, strain MRC1, active compounds read low) of the same molecule?
Its normalized growth is 1.01.

And the normalized growth (locus YCL069W, strain vba3, active compounds read low)?
The normalized growth was 1.01.

And the normalized growth (locus YCR088W, strain abp1, active compounds read low)?
The normalized growth was 1.01.

What about the normalized growth (locus YDL005C, strain med2, active compounds read low) of the same molecule?
Its normalized growth is 1.01.

And the normalized growth (locus YDL035C, strain GPR1, active compounds read low)?
Its normalized growth is 1.03.

And the normalized growth (locus YDL040C, strain nat1, active compounds read low)?
Its normalized growth is 0.998.

What about the normalized growth (locus YDL074C, strain BRE1, active compounds read low) of the same molecule?
Its normalized growth is 1.

And the normalized growth (locus YDL101C, strain DUN1, active compounds read low)?
The normalized growth was 1.

And the normalized growth (locus YDL185W, strain tfp1, active compounds read low)?
The normalized growth was 0.953.

And the normalized growth (locus YDL192W, strain arf1, active compounds read low)?
Its normalized growth is 0.992.

And the normalized growth (locus YDR001C, strain nth1, active compounds read low)?
Its normalized growth is 1.

And the normalized growth (locus YDR069C, strain doa4, active compounds read low)?
The normalized growth was 1.

What about the normalized growth (locus YDR101C, strain arx1, active compounds read low) of the same molecule?
Its normalized growth is 0.986.

What about the normalized growth (locus YDR137W, strain rgp1, active compounds read low) of the same molecule?
The normalized growth was 1.02.

What about the normalized growth (locus YDR150W, strain NUM1, active compounds read low) of the same molecule?
The normalized growth was 0.984.

What about the normalized growth (locus YDR159W, strain sac3, active compounds read low) of the same molecule?
Its normalized growth is 1.06.

And the normalized growth (locus YDR162C, strain NBP2, active compounds read low)?
The normalized growth was 1.03.

And the normalized growth (locus YDR195W, strain ref2)?
The normalized growth was 0.968.

And the normalized growth (locus YDR297W, strain sur2, active compounds read low)?
The normalized growth was 1.01.

What about the normalized growth (locus YDR318W, strain mcm21, active compounds read low) of the same molecule?
The normalized growth was 0.995.

And the normalized growth (locus YDR334W, strain swr1, active compounds read low)?
The normalized growth was 1.01.

What about the normalized growth (locus YDR335W, strain msn5, active compounds read low) of the same molecule?
The normalized growth was 0.994.

And the normalized growth (locus YDR388W, active compounds read low)?
The normalized growth was 0.995.

What about the normalized growth (locus YDR392W, strain spt3, active compounds read low) of the same molecule?
The normalized growth was 1.01.

And the normalized growth (locus YDR502C, strain sam2, active compounds read low)?
Its normalized growth is 1.01.

What about the normalized growth (locus YEL003W, strain gim4, active compounds read low) of the same molecule?
The normalized growth was 1.01.

What about the normalized growth (locus YEL037C, strain rad23, active compounds read low) of the same molecule?
Its normalized growth is 1.02.

And the normalized growth (locus YEL061C, strain CIN8 (second series), active compounds read low)?
The normalized growth was 1.

What about the normalized growth (locus YEL061C, strain CIN8, active compounds read low) of the same molecule?
Its normalized growth is 0.994.

And the normalized growth (locus YER015W, strain faa2, active compounds read low)?
The normalized growth was 1.

And the normalized growth (locus YER016W, strain bim1, active compounds read low)?
Its normalized growth is 1.01.

What about the normalized growth (locus YER110C, active compounds read low) of the same molecule?
The normalized growth was 0.969.

What about the normalized growth (locus YER111C, strain swi4, active compounds read low) of the same molecule?
The normalized growth was 1.

And the normalized growth (locus YER155C, strain BEM2 (second series), active compounds read low)?
The normalized growth was 1.02.

What about the normalized growth (locus YER155C, strain BEM2, active compounds read low) of the same molecule?
Its normalized growth is 1.

And the normalized growth (locus YER167W, strain BCK2, active compounds read low)?
The normalized growth was 1.02.

And the normalized growth (locus YFR010W, strain ubp6, active compounds read low)?
Its normalized growth is 1.01.

What about the normalized growth (locus YGL078C, strain dbp3, active compounds read low) of the same molecule?
Its normalized growth is 0.997.

What about the normalized growth (locus YGL086W, strain mad1, active compounds read low) of the same molecule?
The normalized growth was 0.994.

And the normalized growth (locus YGL167C, strain pmr1, active compounds read low)?
Its normalized growth is 1.01.

What about the normalized growth (locus YGL173C, strain kem1, active compounds read low) of the same molecule?
The normalized growth was 1.01.

And the normalized growth (locus YGL227W, strain vid30, active compounds read low)?
The normalized growth was 1.01.

What about the normalized growth (locus YGL240W, strain doc1, active compounds read low) of the same molecule?
Its normalized growth is 1.04.

And the normalized growth (locus YGL248W, strain PDE1, active compounds read low)?
Its normalized growth is 1.

And the normalized growth (locus YGL253W, strain hxk2, active compounds read low)?
The normalized growth was 1.02.

What about the normalized growth (locus YGR135W, strain pre9, active compounds read low) of the same molecule?
Its normalized growth is 1.01.

What about the normalized growth (locus YGR252W, strain gcn5, active compounds read low) of the same molecule?
Its normalized growth is 1.13.

And the normalized growth (locus YHR013C, strain ard1, active compounds read low)?
Its normalized growth is 0.995.

And the normalized growth (locus YHR027C, strain rpn1, active compounds read low)?
Its normalized growth is 1.01.

What about the normalized growth (locus YHR030C, strain SLT2, active compounds read low) of the same molecule?
Its normalized growth is 1 and 0.992.

What about the normalized growth (locus YHR079C, strain IRE1 (second series), active compounds read low) of the same molecule?
The normalized growth was 0.975.

What about the normalized growth (locus YHR079C, strain IRE1, active compounds read low) of the same molecule?
The normalized growth was 0.992.

What about the normalized growth (locus YHR094C, strain hxt1, active compounds read low) of the same molecule?
The normalized growth was 0.992.

What about the normalized growth (locus YHR129C, strain ARP1, active compounds read low) of the same molecule?
Its normalized growth is 1.

What about the normalized growth (locus YHR142W, strain chs7, active compounds read low) of the same molecule?
The normalized growth was 1.02.

What about the normalized growth (locus YHR200W, strain rpn10, active compounds read low) of the same molecule?
Its normalized growth is 0.983.

What about the normalized growth (locus YIL066C, strain RNR3, active compounds read low) of the same molecule?
The normalized growth was 1.01.

What about the normalized growth (locus YIL073C, strain SPO22, active compounds read low) of the same molecule?
The normalized growth was 0.997.

What about the normalized growth (locus YIL125W, strain kgd1, active compounds read low) of the same molecule?
Its normalized growth is 0.996.

What about the normalized growth (locus YIR030C, strain dcg1, active compounds read low) of the same molecule?
Its normalized growth is 0.986.

And the normalized growth (locus YJL092W, strain hpr5, active compounds read low)?
Its normalized growth is 1.02.

What about the normalized growth (locus YJL095W, strain BCK1 (second series), active compounds read low) of the same molecule?
Its normalized growth is 1.01.

What about the normalized growth (locus YJL095W, strain BCK1, active compounds read low) of the same molecule?
The normalized growth was 0.984 and 1.

And the normalized growth (locus YJL115W, strain asf1, active compounds read low)?
Its normalized growth is 1.

And the normalized growth (locus YJL129C, strain trk1, active compounds read low)?
The normalized growth was 1.02.

And the normalized growth (locus YJL134W, strain LCB3, active compounds read low)?
Its normalized growth is 0.991.

And the normalized growth (locus YJL154C, strain vps35, active compounds read low)?
The normalized growth was 1.01.

And the normalized growth (locus YJL164C, strain tpk1, active compounds read low)?
Its normalized growth is 1.

What about the normalized growth (locus YJL166W, strain qcr8, active compounds read low) of the same molecule?
The normalized growth was 1.02.

And the normalized growth (locus YJL168C, strain set2, active compounds read low)?
The normalized growth was 0.98.

And the normalized growth (locus YJL187C, strain SWE1 (second series), active compounds read low)?
Its normalized growth is 0.994.

And the normalized growth (locus YJL187C, strain SWE1, active compounds read low)?
Its normalized growth is 1.
